Luc counter: Counterscreen for Luciferase (Kinase-Glo TM) Inhibition. Luciferin 4-monooxygenase (Photuris pensylvanica), Q27757. Kinase-Glo luciferase, ATP luminescence, 8 min. Potency, µM (doses to about 38.3 µM), without a hit: at the top dose activity change, negative = inhibition, most hits filed as inhibitors. 200,000 compounds, 0.28% hits. AID 1379, 2008; also: nearly all actives have a fitted effect of over 60% in size
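Light output from Kinase-Glo luciferase with luciferin and 10 uM ATP in 50 mM imidazole pH 7.2, KCl, MgCl2, Tween 20, BSA; compound pin-delivered, 8-min ambient incubation, then luminescence read.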
Gal4-VP16 FLuc: VP16 counterscreen qHTS for inhibitors of ROR gamma transcriptional activity | 310,000 compounds, 3.5% hits | AID 2546, 2010 | Drosophila S2 Gal4-VP16 UAS-luciferase, luminescence, 20 h | Potency, µM (series often up to 53.6 µM), for the others: at the highest dose activity, negative = inhibition, actives largely listed as inhibitors;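 also: Gal4-VP16 expression switched on by copper sulfate through the metallothionein promoter; nearly all actives have a fitted effect of over 50% in size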
RORgamma inh: qHTS for inhibitors of ROR gamma transcriptional activity; Nuclear receptor ROR-gamma (Mus musculus), P51450; Drosophila S2 Gal4-RORgamma UAS-luciferase reporter, 20 h; Potency, µM (series often up to 53.6 µM), for inactives: at the top dose activity change, negative = inhibition, most hits filed as inhibitors; 310,000 compounds, 5.4% hits; AID 2551, 2010; also: nearly all actives have a fitted effect of over 60% in size
Target sequence (P51450 whole entry, looked up, the tested form may be a part): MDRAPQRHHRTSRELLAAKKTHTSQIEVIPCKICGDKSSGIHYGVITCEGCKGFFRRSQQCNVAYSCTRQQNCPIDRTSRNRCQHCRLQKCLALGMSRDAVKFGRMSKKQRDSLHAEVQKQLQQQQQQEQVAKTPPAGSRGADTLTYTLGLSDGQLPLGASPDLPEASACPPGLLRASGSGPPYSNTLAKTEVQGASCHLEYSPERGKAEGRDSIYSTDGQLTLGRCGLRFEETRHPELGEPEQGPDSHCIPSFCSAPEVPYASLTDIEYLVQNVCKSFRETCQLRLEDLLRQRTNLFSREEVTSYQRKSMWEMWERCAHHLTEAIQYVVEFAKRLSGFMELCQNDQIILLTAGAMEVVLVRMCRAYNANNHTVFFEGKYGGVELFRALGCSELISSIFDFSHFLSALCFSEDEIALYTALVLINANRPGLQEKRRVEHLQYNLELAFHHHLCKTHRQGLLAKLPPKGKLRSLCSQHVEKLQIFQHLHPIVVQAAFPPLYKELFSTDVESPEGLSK
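Drosophila Schneider cells stably carrying a metallothionein-driven Gal4 DBD–ROR gamma fusion and a UAS-Photinus luciferase reporter were exposed to compound for 1 hr, then induced with copper sulfate (700 uM final) for 20 hr at ambient temperature before luminescence reading.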
The depositor's hits bear a star; ? = inconclusive; . = not tested or not shown; [ ] = remark or other dose. In the library only some 6.2% were active in any assay of this set; here they are far more common. Calls follow the shape of the dose curve; as a rule, active = well fitted curve in the direction sought with a large enough effect; inconclusive = small, poorly fitted or top-dose-only effect, or another doubt; inactive = no such curve, though single readings can be large; an effect the other way counts as inactive or inconclusive. % is scaled to controls: 0 for no effect and ±100 for the full control effect; potency is read from the fitted curve at half-maximal effect.

SMILES	Luc counter	Gal4-VP16 FLuc	RORgamma inh
COCCCNC(=S)NNC(=O)c1cc(-c2cccnc2)nc2ccccc12	.	-27%	-34%
CCOC(=O)[C@@H]1[C@H]2COc3cc(OC)ccc3[C@@H]2N2C(=O)N(c3cccc(Cl)c3)C(=O)[C@]12C	.	7%	-4%
Cc1ccc(NC(=S)N2CCN(S(=O)(=O)c3ccc(C)cc3)CC2)cc1	.	-16%	13µM*
Cc1cccc(NC(=S)N2CCCCC2c2cccnc2)c1C (stereo unspecified)	.	8%	-28%
CCN(C(=S)Nc1ccccc1F)C1CCCCC1	-3%	3%	13µM*
CCN(CC)c1ccc(C=Nc2ccccc2C)c(O)c1	3%	-3%	0%
COc1ccc(C(=O)c2sc(Nc3ccccc3)c(C(=O)Nc3ccc(OC)c(OC)c3)c2N)cc1	-7%	-89%	?
Cn1cccc1/C=C1\SC(=Nc2cccc(O)c2)NC1=O	.	?	3.2µM*
Cc1ccccc1C(=O)N/N=C/c1ccc(Sc2ccccn2)o1	-3%	1%	1%
CCCS(=O)(=O)c1nnnn1-c1cccc(OC)c1	1%	4.5µM*	1.8µM*
c1ncc(-c2ccc3c(c2)OCO3)c(NCCc2cnc[nH]2)n1	-4%	4%	-5%
CCNC(=S)NCc1ccc(OC)c(OC)c1	-1%	-1%	-27%
O=C(Nc1nc2ccccc2n1CCN1CCCCC1)C1CCCCC1	-2%	7.1µM*	2µM*
O=C(N/N=C/c1ccc(O)c2ncccc12)c1cccc(Br)c1	1%	?	16µM*
CCOC(=O)COC(=O)c1ccc(O)cc1	-2%	14%	34%
CCc1ccc(N(C(=O)c2snc(C(N)=O)c2N)C(C(=O)NCC2CCCO2)c2cccs2)cc1 (stereo unspecified)	-6%	-6%	38%
O=C(O)CSCC(=O)N1CCN(S(=O)(=O)c2cc(Cl)cc(Cl)c2)CC1	.	-2%	-17%
Cc1cc(Cn2ccnc2)c(C)cc1Cn1ccnc1	2%	1%	32%
O=c1cc(-c2ccccc2)nc2c(-c3ccccc3)c(C(F)(F)F)[nH]n12	.	3%	-37%
O=C(CN1C(=O)c2cccc3cccc1c23)NC1CCCCC1	.	1%	-7%
O=C(c1ccco1)N1CCN(c2ccc([N+](=O)[O-])cc2Cl)CC1	.	4%	-13%
CCOc1ccc(NC(=S)Nc2ccc(C)c([N+](=O)[O-])c2)cc1	0%	?	14µM*
Cc1ccc(C)c(NC(=S)N/N=C2\CCc3ccccc32)c1	.	10µM*	7.1µM*
CC(C)C(C(=O)NC1=NCCS1)c1ccc(Cl)cc1 (stereo unspecified)	3%	?	4.5µM*
CCc1ccc(C2CC(=O)N(c3ccc(F)cc3)C3=C2C(=O)OC3)cc1 (stereo unspecified)	1%	-5%	1%
SMILES	Luc counter	Gal4-VP16 FLuc	RORgamma inh
O=C(Nc1c(C(=O)N2CCOCC2)cnn1-c1ccccc1)c1cccc(F)c1	.	0%	-30%
CCCCC1=C([O-])C2N=CC=CC2=[N+](c2ccccn2)C1=O (stereo unspecified)	-3%	-5%	17%
COc1ccc(C(=O)N2CCC[C@@]3(CCN(CC(C)C)C3)C2)cc1	-3%	-5%	0%
CCn1ccnc1CN(C)Cc1cn(-c2cccc(C)c2)nc1-c1cccc(F)c1	4%	16µM*	1.6µM*
O=C1/C(=C\c2ccccn2)SC(=S)N1Nc1ncc(C(F)(F)F)cc1Cl	-2%	?	11µM*
Cc1ccc(C(=O)Nc2nnc(C)s2)o1	16%	15%	32%
CC1OC(OC2CCC3(C)C(CCC4C3CC(O)C3(C)C(C5=CC(=O)OC5)CCC43O)C2)CC(O)C1OC1CC(O)C(OC2CC(O)C(OC3OC(CO)C(O)C(O)C3O)C(C)O2)C(C)O1 (stereo unspecified)	2%[39.9 µM]	8%	-10%
COCCn1cnc2c1c(=O)[nH]c(=O)n2Cc1ccccc1	.	-1%	-12%
Cc1ccc2c(c1)N(C(=O)CCC(=O)Nc1ccccc1Cl)CC(C)O2 (stereo unspecified)	.	1%	-15%
CC(C)CCNC(=O)C(=O)Nc1ccccc1	-8%	-16%	-30%
CCCn1nnnc1NC(=O)c1cccs1	1%	2.8µM*	0.89µM*
O=C(Oc1coc(CSc2ncccn2)cc1=O)c1cccs1	0%	19%	-20%
FC(F)(F)c1cccc(N2CCN(C(=S)NC3CCCC3)CC2)c1	3%	?	?
CCCCCCC#Cc1cncc(C(=O)NNC(=O)Nc2cc(Cl)cc(Cl)c2)c1	.	2%	10%
C/C(=N\Nc1ccccc1Cl)c1ccc(-n2ccnc2)cc1	-1%	28%	8.9µM*
COc1ccc(OC)c(-c2oc3ccccc3c(=O)c2O)c1	-3%	-28%	7.1µM*
CC(=O)NNc1nc2ccccc2s1	-2%	11%	-20%
Fc1ccc(Cn2cccc2C2=NC(c3ccccc3)CO2)cc1 (stereo unspecified)	5%	-8%	26%
Cc1ccc(S(N)(=O)=O)cc1NC(=O)c1ccc2c3c(cccc13)CC2	.	-10%	?
CC(C)N=C1NN=C(c2ccc(Cl)c(Cl)c2)CS1	-10%	?	10µM*
CCOc1ccc(-c2nc(N)ncc2Oc2cccc(OC)c2)c(O)c1	0%	-5%	38%
COc1cccc(OC)c1NC(=O)C1CCCN1C(=O)Nc1cccc(Cl)c1 (stereo unspecified)	.	3%	45%
COc1cccc(N2CC(C(=O)Nc3nnc(SCC(=O)Nc4ccc(NC(C)=O)cc4)s3)CC2=O)c1 (stereo unspecified)	.	-4%	-5%
FC(F)(F)c1ccc(NC(=S)NC2CCCCC2)cc1	-1%	?	4.5µM*
Cc1cc(C)cc(NC(=S)NCc2cccnc2)c1	5%	?	?
SMILES	Luc counter	Gal4-VP16 FLuc	RORgamma inh
CCn1c(C2CCN(Cc3ccccc3)CC2)n[nH]c1=S	0%	-3%	-29%
C/C(CC(=O)NC12CC3CC(CC(C3)C1)C2)=N\NC(=O)c1ccc(C)cc1	-2%	?	?
C[C@H](NC(=O)NCc1ccc(F)cc1)C(=O)O	1%	-8%	3%
CCn1c(SCC(=O)N(C)C2CCS(=O)(=O)C2)nnc1-c1ccccc1 (stereo unspecified)	-1%	1%	0%
Cc1cc(C)c(C#N)c(SCC(=O)c2cccs2)n1	15%	-5%	38%
O=C(ONC1=NCCCCC1)c1ccc([N+](=O)[O-])cc1	4%	-13%	10µM*
CCN(CC(=O)Nc1ccccc1-c1ccccc1)Cc1nc2ccccc2c(=O)[nH]1	1%	?	4.5µM*
COc1c(OC)c(O)c2c(=O)cc(-c3c(O)cccc3O)oc2c1OC	.	2%	?
Cc1ccc(C(=O)NNC(=S)NC(=O)COc2ccccc2)cc1	-4%	-20%	?
COc1cccc(-c2noc(C(C)n3nc(C)c([N+](=O)[O-])c3C)n2)c1 (stereo unspecified)	0%	4%	45%
CCOc1ccc(C(=O)Nc2cc(NC(=O)c3ccc(OCC)c(Cl)c3)cc(C(=O)O)c2)cc1Cl	1%	2%[10 µM]	27%
CCOC(=O)C1CCN(Cc2nc3ccc(Cl)cc3n2CCO)CC1	6%	2%	-8%

High-throughput results (PubChem)
